Test results reported in PubChem BioAssay (NCI).
The panel holds about 83,000 compounds, 20% with a hit somewhere; the sample as a whole holds those more often.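 The test compound was applied at a single concentration to cells in 96-well plates for 48 hours, and percent growth was recorded.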 A number with no mark means an inactive call. The source made the active and inactive calls. How the source made its calls: active means growth percent below 10; inactive means the rest.

Assays:
Experiment in all cases: NCI-60 one-dose screen, 48 h (100 = growth as untreated, 0 = no growth, -100 = all killed)
[1] = system: NCI-H23 lung; conditions: 10 µM unless noted
[2] = system: NCI-H226 lung; conditions: 10 µM unless noted
[3] = system: NCI-H322M lung; conditions: 10 µM unless noted
[4] = system: HOP-62 NSCLC; conditions: 10 µM unless noted
[5] = system: HOP-92 NSCLC; conditions: 10 µM unless noted
[6] = system: A549/ATCC NSCLC; conditions: 10 µM unless noted
[7] = system: 786-0 renal; conditions: 10 µM unless noted
[8] = system: COLO 205 colon; conditions: 10 µM unless noted
[9] = system: NCI-H460 lung; conditions: 10 µM unless noted
[10] = system: NCI-H522 lung; conditions: 10 µM

Compound | growth [1] | growth [2] | growth [3] | growth [4] [%] | growth [5] | growth [6] | growth [7] | growth [8] | growth [9] | growth [10]
CC[C@@H](c1ccc(O)c(O)c1)[C@@H](CC)c1ccc(O)c(O)c1 | 96.6% | 105% | 97% | 106 | 69.6% | 107% | 100% | 9.38% (active) |  | 
CC(=O)Nc1c(Cl)cc2c(c1Cl)Cc1cc([N+](=O)[O-])ccc1-2 | 88% | 85% | 94.9% |  | 53.3% | 74.5% | 77.9% | 103% | 81.3% | 
CCSc1nc(Nc2ccc(S(=O)(=O)Nc3ccon3)cc2)c(C#N)c(-c2cccc(Br)c2)n1 | 101% | 77.2% | 74.3% |  | 90.2% |  | 94.8% | 117% | 106% | 87.3%
[N-]=[N+]=NCc1ncc(-c2ccc(C(F)(F)F)cc2)c(NC2CCCCCC2)n1 | 66.1% [50 µM] | 80.9% [50 µM] | 89.5% [50 µM] |  | 64.5% [50 µM] | 59.4% [50 µM] | 68.7% [50 µM] | 87.2% [50 µM] | 58.4% [50 µM] | 
C[C@]12CCC(=O)C=C1CCC1C2[C@@H](O)C[C@@]2(C)C1CC[C@]2(O)C(=O)COC(=O)CCC(=O)O (stereo partly specified) | 106% | 77.4% | 95.4% |  | 60.6% |  | 116% | 110% | 102% | 107%
COc1cc(/C=C/c2cc(/C=C/c3ccc(O)c(OC)c3)n(C(=O)Cc3ccccc3)n2)ccc1O | 1.94% (active) | 13.7% | 9.62% (active) |  | -0.112% (active) | 4.22% (active) | 10.2% | -64.3% (active) | 4.69% (active) | 
CC12CCC3C(=CCc4cc(O)ccc43)C1CCC2=O (stereo unspecified) | 103% | 102% | 94.9% |  | 99.4% |  | 105% | 111% | 108% | 97%
CC(=O)N1N=C(c2ccc3c(c2)OCO3)CC1c1c(C)nn(-c2ccccc2)c1N(C)Cc1ccccc1 (stereo unspecified) | 86.9% | 76.3% | 89.6% |  | 46.1% | 50.6% | 85.5% | 79.3% | 79.1% | 
COc1ccc(CC(=O)Nc2nn3c(-c4cc(C(F)(F)F)cc(C(F)(F)F)c4)nnc3s2)cc1 | 35.2% | 62.8% | 90.6% |  | 15.4% | 78.1% |  | 104% | 56.6% | 
CC1=C([Se]CC(OC(=O)[C@@H](CSSC(C)(C)C)NC(=O)C(C)(C)C)C(=O)NCCCCCC(=O)OCc2ccccc2)C(=O)c2ccccc2C1=O (stereo partly specified) | -30.2% (active) | 3.19% (active) | -22.6% (active) |  | -35.9% (active) | 1.31% (active) | -55.6% (active) | 40.4% | 1.81% (active) | 
Cc1ccc(C2=Nc3c(ccc4c(C)c(C)c(=O)oc34)OC2)cc1 | 97.4% | 101% | 90.2% |  | 87.1% | 99.5% | 93.6% | 111% | 102% | 
O=C(CC1Sc2ccccc2NC1=O)NNc1cccc(Cl)c1Cl (stereo unspecified) | 77% | 73.9% | 73.5% |  | 24.4% | 92.3% | 95.3% | 82.2% | 66.2% | 
OC(c1ccccc1)C(NCc1ccccc1)c1ccccc1 (stereo unspecified) | 93.5% | 97.7% | 97.8% |  | 71.8% | 101% | 87.2% | 116% | 100% | 
O=C(Nc1ccc(Cl)cc1)Nc1nc2ccc(OC(F)(F)F)cc2o1 | 68.6% | 107% | 113% |  | 71.9% | 75.1% | 105% | 118% | 81.8% | 
COc1ccc(-c2cc(-c3nnc(SCC(=O)Nc4ccc(C(C)=O)cc4)n3-c3ccccc3)c3ccccc3n2)cc1OC | 96.2% | 105% | 102% |  | 104% | 94.9% | 97.1% | 98.8% | 103% | 
COc1cccc(-c2nc(-c3ccc(N)cc3)co2)c1 | 106% | 94.2% | 102% |  | 86.8% | 84.9% | 94.4% | 141% | 115% | 

Compound | growth [1] | growth [2] | growth [3] | growth [4] [%] | growth [5] | growth [6] | growth [7] | growth [8] | growth [9] | growth [10]
COc1cc(-c2nnc(-c3nc(-c4cc(OC)c(OC)c(OC)c4)n4ccccc34)o2)ccc1N | 67.7% | 83% | 83.1% |  | 29.2% | 28.2% | 68.6% | 88.7% | 68.3% | 
COc1cccc(C2=NN(C(C)=O)C(c3cc(OC)c(OC)c(OC)c3)C2)c1 (stereo unspecified) | 52% | 90.1% | 77% |  | -0.613% (active) |  | 30% | 22.2% | -0.923% (active) | -38% (active)
c1ccc(COc2ccc(Nc3ncnc4c3cnn4-c3ccccc3)cc2)cc1 | 109% | 103% | 84.1% |  | 98.8% | 104% | 100% | 107% | 93.7% | 
O=C(CNc1ccc2c(c1)C(=O)c1ccccc1C2=O)Nc1ccc2c(c1)C(=O)c1ccccc1C2=O | -70.5% (active) | -62% (active) | -95.2% (active) |  | -65.7% (active) |  | -90.3% (active) | -89% (active) | -71.6% (active) | -96.2% (active)
FC(F)(F)c1ccc(-c2cnc(-c3nn[nH]n3)nc2NC2CCCCCC2)cc1 | 66% [50 µM] | 70.9% [50 µM] | 51.1% [50 µM] |  | -8.27% [50 µM] (active) | 81.1% [50 µM] | 49.8% [50 µM] | 95% [50 µM] | 34.6% [50 µM] | 
CCCCCCCCCCN1CCC(N2CCCCC2)CC1 | 38% | 69.5% | 88% |  | -12.4% (active) |  | -93.1% (active) | -85.7% (active) | -37.9% (active) | -59.7% (active)
O=C(/C=C/c1ccc(C(F)(F)F)cc1)c1ccc(Nc2nc(NCCO)nc(NCCO)n2)cc1 | 84.3% | 75.3% | 74.8% |  | 99.3% | 34.9% | 30.4% | 37.3% | 82.8% | 
NS(=O)(=O)c1ccc(-n2ncc3c(NC4CCCCC4)ncnc32)cc1 | 103% | 91.5% | 107% |  | 47.4% | 83% | 81% | 95% | 110% | 
CCCCc1n(Cc2ccc3ccccc3c2)cc[n+]1Cc1ccc2ccccc2c1 | -23.8% (active) | -0.475% (active) | 23.3% |  | -38.2% (active) | 29.8% | -18.4% (active) | -77.1% (active) | -13.1% (active) | 
N#Cc1c(NC(=O)c2ccco2)[n+]([O-])c2ccccc2[n+]1[O-] | 110% | 86.1% | 103% |  | 164% | 99.7% | 99.2% | 105% | 107% | 
C(#Cc1ccccc1C#Cc1ccccn1)c1ccc(OCCCCCCOc2ccc(C#Cc3ccccc3C#Cc3ccccn3)cc2)cc1 | 57.3% | 67.3% | 67.8% |  | 9.48% (active) | 25.3% | 29.3% | 120% | 19.9% | 
O=C(Nc1cccc(Cl)c1)Nc1cccc(Cl)c1 | 35.8% | 81.1% | 79.1% |  | 87.6% | 52.4% | 77.1% | 89.2% | 52% | 
Cc1c2oc3c(C)ccc(C(=O)OC(C)C4NC(=O)C(C(C)C)N(C)C(=O)CN(C)C(=O)C5CCCN5C(=O)C(C(C)C)NC4=O)c3nc-2c(C(=O)OC(C)C2NC(=O)C(C(C)C)N(C)C(=O)CN(C)C(=O)C3CCCN3C(=O)C(C(C)C)NC2=O)c(N)c1=O (stereo unspecified) | -7.25% (active) | -40.7% (active) | 1.84% (active) |  | -15.7% (active) |  | -11.9% (active) | -63.8% (active) | 5.45% (active) | -60.1% (active)
CCCCCCCCCCCCC1CCCC(C)C1 (stereo unspecified) | 105% | 99.8% | 95% |  | 69.1% | 93.1% | 92.3% | 98.1% |  | 
CS(=O)(=O)N1CCN(Cc2cc3nc(-c4cccc5[nH]ncc45)nc(N4CCOCC4)c3s2)CC1 (tested in a mixture with another compound) | 23.4% | 8.7% (active) | 3.39% (active) |  | -37.6% (active) | 4.32% (active) | -10.5% (active) | 8.18% (active) | 21.7% | 
